From the supplement of paper PMC3334620
Whole data set: some 33,000 sequences, median “E-score (-0.5 to 0.5)” near -0.0059, cut for the highest 2% near 0.26. For the sample, the highest values were picked, then their nearest neighbours and some sequences at random.

The sequences below were run against T1, Cin5 (UniProt P40917) (assay: PBM E-score (8-mer binding enrichment) (E-score (-0.5 to 0.5)); higher = stronger / more preferred TF binding). Conditions: protein concentration: 100 nM; construct: GST-full length.
T1 sequence: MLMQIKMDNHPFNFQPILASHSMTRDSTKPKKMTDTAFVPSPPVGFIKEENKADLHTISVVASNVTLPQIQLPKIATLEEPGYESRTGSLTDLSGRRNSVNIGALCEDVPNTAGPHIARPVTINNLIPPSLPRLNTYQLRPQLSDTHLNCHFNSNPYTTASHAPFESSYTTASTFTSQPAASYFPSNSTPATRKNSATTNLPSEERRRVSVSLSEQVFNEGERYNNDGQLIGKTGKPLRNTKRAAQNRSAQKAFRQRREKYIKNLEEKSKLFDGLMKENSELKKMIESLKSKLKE
How it was run: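 PURExpress in vitro transcription/translation supplied GST-tagged yeast transcription factors, either full-length or DNA-binding domain. Applied at about 100-200 nM to universal all-10-mer Agilent arrays double-stranded by primer extension, the bound protein was detected with fluorescent anti-GST. E-scores, modified Wilcoxon-Mann-Whitney statistics, were given by the Universal PBM Analysis Suite to ungapped eight-base words pooled with their reverse complements after masliner normalisation.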

| Sequence | PBM E-score |
| --- | --- |
| ACCAATTG | -0.0132 |
| AGTTCTAC | -0.141 |
| ATTCATTA | 0.122 |
| CGCAACTA | 0.267 |
| CCATATGA | -0.0136 |
| AAGGGGAG | -0.252 |
| AATAGAAT | 0.106 |
| ATTACATG | 0.297 |
| GGGAATCA | -0.0779 |
| AATTGGGG | 0.0653 |
| CCTTCGTC | -0.106 |
| GCAAGGAA | -0.0209 |
| CATAAATA | 0.183 |
| GCACATAA | 0.0702 |
| GATCCCAA | -0.0221 |
| CTCTAAGC | 0.0569 |
| CCATAAGA | 0.118 |
| CAATTAAC | 0.134 |
| TATAATCA | 0.342 |
| GATAATTA | 0.218 |
| ACGGCAAA | 0.0612 |
| AAGAGTTA | -0.0309 |
| GTAATCGA | 0.275 |
| CATGGATC | -0.00694 |
| GTAAGCGA | 0.383 |

| Sequence | PBM E-score |
| --- | --- |
| AGTAATAG | 0.279 |
| CACGTTGA | -0.095 |
| GACGTCCC | -0.0301 |
| TAATGGTA | -0.00375 |
| GTTGTCTA | 0.114 |
| GTAATCCA | 0.281 |
| CTTAAACC | -0.192 |
| AGCTGCTA | -0.0218 |
| GAGCTTAC | 0.191 |
| CTTATCAC | 0.0488 |
| ATTATTAG | 0.0574 |
| ATGACTAA | 0.235 |
| ATTGTTAG | 0.109 |
| CTTTGGTA | -0.205 |
| ATACTCAA | 0.204 |
| ACATAAGT | 0.195 |
| CAAATGTA | 0.268 |
| AGTGATTC | -0.0118 |
| TATATGAA | 0.129 |
| GGACACCC | -0.226 |
| CGTACATA | 0.191 |
| ACAAATTG | 0.248 |
| ATAATTAG | 0.241 |
| AAGCTTGC | -0.0817 |
| TAAGCACA | 0.314 |

| Sequence | PBM E-score |
| --- | --- |
| CGTAATAG | 0.223 |
| ACTTTTAA | 0.0259 |
| CATCTCAG | 0.268 |
| GAATAACA | 0.26 |
| AACGCGCA | 0.0734 |
| CGGTTTGA | -0.0691 |
| GTATAAAA | 0.26 |
| GGCTGCAC | -0.148 |
| CCACGCAG | -0.0201 |
| CAACAGTA | 0.0302 |
| ACTTAGAC | 0.0559 |
| AACCCCTT | -0.0504 |
| GGATGGCA | 0.27 |
| CTACCCTA | -0.101 |
| CGTAGTCA | -0.015 |
| AAATTAGA | 0.206 |
| CTGTAATC | 0.128 |
| CCTGCGAG | -0.0365 |
| TCATTACA | 0.164 |
| ATAGTGTC | 0.0674 |
| ACAATCGT | -0.0859 |
| GCACTCGA | 0.0449 |
| ACATAAGC | 0.437 |
| GATGCTTA | 0.0868 |
| GCACCGGC | -0.178 |

| Sequence | PBM E-score |
| --- | --- |
| CCTAGAGA | -0.119 |
| GTGCAAAA | -0.037 |
| CATCCCAA | 0.0478 |
| AACACTTA | 0.154 |
| TCGAGTCA | -0.0465 |
| ACTATAGG | -0.0568 |
| CAAATATA | 0.166 |
| AACTGGAA | 0.0471 |
| CAATTACA | 0.242 |
| ATCTAATG | -0.00795 |
| AAAAGTTT | 0.00197 |
| AGGCTTAC | 0.258 |
| ATATTTTC | 0.31 |
| CGATGGCA | -0.0471 |
| AAGATATG | 0.268 |
| CGTGAGTA | 0.0731 |
| GTGGGGTA | 0.181 |
| ACTTCTTG | -0.0532 |
| ATATTAAT | 0.362 |
| ATAAGCGA | 0.267 |
| ATTACCAC | 0.151 |
| CATATAAA | 0.138 |
| ATTATTAC | 0.305 |
| CAAGGGTG | -0.166 |
| AGTTTGAA | 0.0821 |

| Sequence | PBM E-score |
| --- | --- |
| GCATTCGC | -0.157 |
| TCGTCGAA | -0.161 |
| AGAGCCTG | -0.163 |
| ATCCCGCG | 0.258 |
| CTTATTCC | 0.117 |
| AGGTCCTC | -0.134 |
| CCTCGGGA | -0.13 |
| AATTACGA | 0.313 |
| CACAACTA | 0.211 |
| ATCGTAAA | 0.0952 |
| CTGCTTTA | 0.278 |
| TAAATGAA | 0.129 |
| AAGCAGAA | 0.261 |
| AATCGTCG | 0.14 |
| ACTCCTGG | -0.216 |
| CCCATCAG | -0.165 |
| ATGATGAA | 0.258 |
| ACAGTTGG | 0.016 |
| CCACTTAC | 0.303 |
| GTTACGGA | -0.122 |
| ACTGCCCC | -0.125 |
| AACAGACT | 0.138 |
| AATTTTCC | 0.289 |
| CAAGGAGG | 0.00169 |
| GTACTTCA | 0.279 |

| Sequence | PBM E-score |
| --- | --- |
| GGTAACCA | -0.151 |
| CGTGCTTA | 0.273 |
| ATGTTGTG | 0.151 |
| ACTTACTA | 0.108 |
| AATGAAAC | 0.169 |
| CCTGCAAG | -0.215 |
| GATTCACA | 0.0537 |
| TCGGCCGA | 0.0246 |
| ATTACGTG | 0.423 |
| TGGTAACA | -0.0163 |
| CCCGAGTA | 0.15 |
| AGATGATG | 0.27 |
| CCCGATAA | -0.0584 |
| TAACATGA | 0.071 |
| TATAATAA | 0.241 |
| TAAGCGAA | 0.275 |
| GAAGATTC | 0.0827 |
| GGAACCCA | -0.0933 |
| CGGGATTC | 0.0661 |
| GTCTAGCA | -0.0616 |
| CTATACAA | 0.00862 |
| AAAGCTAC | -0.0407 |
| AGATTATG | 0.248 |
| CAATCCTC | -0.129 |
| ATAGGCAA | 0.157 |

| Sequence | PBM E-score |
| --- | --- |
| GCCACGCC | -0.127 |
| ATTAGGTG | 0.131 |
| ATTTGGTA | 0.252 |
| CATTAATA | 0.187 |
| AAATTATG | 0.24 |
| TAATGTGA | 0.292 |
| AGAGGACC | -0.22 |
| CCTTCATA | 0.0109 |
| AGCAGTGA | 0.2 |
| CTGGCTCA | 0.0435 |
| GTGGCTAA | 0.181 |
| GAAGTCCA | -0.133 |
| AACAATAC | 0.187 |
| GCGTTAAC | 0.00491 |
| AGTATTAG | 0.275 |
| GCTGGCCC | -0.269 |
| AGTTCGGC | -0.0604 |
| CAGCTAAG | -0.252 |
| CTCAGATC | 0.0619 |
| CAACCGCA | 0.0315 |
| GAATGTGA | 0.00014 |
| ATTTATAA | 0.299 |
| ACCACGCG | -0.0218 |
| AGCCTTGC | -0.0563 |
| GAATATTC | 0.265 |
